Data: PubChem BioAssay
The source made the active and inactive calls. Unless noted, the rule behind the calls is not given here.

Columns and labels:
[1] = tested on: Wnt5a (protein binding on small-molecule microarray); assay: Wnt5a binders on small-molecule microarray, primary screen, biophysical, 635/667 nm fluorescence (AID 1142); settings: 635 nm fluorescence, higher = more signal;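 note: fluorescence read at 667 nm with signal to noise per printed feature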
[2] = cell viability in Huh7 cells, primary screen, cytotoxicity control for HCV replication inhibitor project, CellTiter-Glo luminescence, basal, 48 h (AID 1143); settings: Huh7 HCV replicon, higher = more signal, called active from +8 up or from −8 down;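 note: Huh7 hepatoma cells carrying a hepatitis C replication reporter with no stimulus; test concentration not given here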
[3] = P. aeruginosa biofilm formation inhibitors, primary screen, PAO1 strain, BacTiter-Glo luminescence, LB-PBS (AID 1144); settings: 12 h, higher = more signal
[4] = CREB reporter modulators without forskolin, primary screen, cell-based, PC12, CRE-LacZ reporter, unstimulated (AID 1145); settings: no forskolin, luminescence, 4.5 h, higher = more signal, called active from +8 up or from −8 down
[5] = CREB reporter modulators under forskolin, primary screen, cell-based, PC12, CRE-LacZ reporter, forskolin-stimulated (AID 1146); settings: luminescence, 4.5 h, higher = more signal, called active from +8 up or from −8 down;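 note: PC12 cells with 6xCRE LacZ reporter stimulated by forskolin 10 µM; beta-galactosidase reporter signal reflecting CREB driven transcription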
[6] = target: Streptavidin (Streptomyces avidinii) (UniProt P22629); assay: streptavidin binders on small-molecule microarray, primary screen, artefact control for SMM compound annotation, biophysical, 635/667 nm fluorescence (AID 1147); settings: streptavidin binding, higher = more signal;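 note: signal reflects streptavidin binding to arrayed compounds as a control protein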
[7] = small-molecule binders of probe aInhba, primary screen, biochemical, small-molecule microarray, 635/667 nm fluorescence (AID 1148); settings: higher = more signal;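 note: score merges 667nm spot fluorescence with signal-to-noise for antibody binding to printed compounds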
Torsin-1A (Homo sapiens) [8] = target: Torsin-1A (Homo sapiens) (UniProt O14656); assay: torsin A binders from cell lysate, primary screen, small-molecule microarray, wild-type, 635/667 nm (AID 1149); settings: COS7 hTOR1A-WT lysate, 635 nm fluorescence, higher = more signal
Torsin-1A (Homo sapiens) [9] = target: Torsin-1A (Homo sapiens) (UniProt O14656); assay: small-molecule binders of mutant TOR1A in lysate, primary screen, cell lysate, small-molecule microarray, COS7 lysate, 635/667 nm fluorescence (AID 1150); settings: COS7 hTOR1A mutant lysate, 635 nm fluorescence, higher = more signal;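 note: score pools 667 nm emission and signal to noise measuring lysate protein binding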
[10] = tested on: Sonic hedgehog protein (Shh); assay: small-molecule binders of Shh protein, primary screen, biochemical, small-molecule microarray, 635/667 nm fluorescence (AID 1151); settings: small-molecule microarray binding, 635 nm fluorescence; higher = more signal;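 note: Shh protein binding to compounds spotted on small-molecule microarray slides; score combines spot fluorescence intensity with signal-to-noise across triplicate slides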
[11] = E. coli DRC41 culture turbidity changes, primary screen, E. coli filamentation inducer project, strain DRC41, OD650, 48 h (AID 1152);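 note: E. coli MC1000 strain DRC41 lacking acrAB efflux pump and sulA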; settings: E. coli DRC41 (acrAB sulA), higher = more signal, called active from +8 up or from −8 down
[12] = small-molecule binders of probe aLefty1, primary screen, biochemical, small-molecule microarray, 635/667 nm fluorescence (AID 1153); settings: higher = more signal;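 note: score merges spot fluorescence with signal-to-noise ratio from the scanned slide images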
[13] = PSAC antagonists in infected red cells, primary screen, cell-based, P. falciparum Indochina, OD700, 1 h (AID 1154); settings: P. falciparum Indochina infected RBC osmotic lysis, higher = more signal, called active from +8 up or from −8 down
[14] = PSAC antagonists in infected red cells, primary screen, cell-based, P. falciparum Indochina, OD700, 2 h (AID 1155);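 note: lysis reports solute entry through the parasite surface anion channel PSAC; channel blockers reduce lysis of infected cells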; settings: P. falciparum Indochina infected erythrocytes, osmotic lysis OD700; higher = more signal, called active from +8 up or from −8 down
[15] = osmotic lysis modulators in infected erythrocytes, primary screen, PSAC antagonist project, cell-based, P. falciparum Indochina, OD700, 3 h (AID 1156); settings: higher = more signal, called active from +8 up or from −8 down
[16] = PSAC antagonists in infected red cells, primary screen, cell-based, P. falciparum Indochina, OD700, 18 h (AID 1157); settings: P. falciparum Indochina infected erythrocytes, osmotic lysis OD700, 18 h; higher = more signal, called active from +8 up or from −8 down
[17] = modulators of S6 phosphorylation in cells, primary screen, cell-based, A549, cytoblot, luminescence, serum-stimulated (AID 1158); settings: A549 phospho-S6 cytoblot, 5 h, higher = more signal;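 note: serum-stimulated A549 lung adenocarcinoma cells; signal is phosphorylated S6 detected by cytoblot immunostaining with HRP secondary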
[18] = target: NADPH oxidase 2 (Homo sapiens) (UniProt P04839); assay: NOX2-dependent H2O2 signal modulators, primary screen, NOX inhibitor project, cell-based, HEK293-NOX2, PMA-stimulated, Amplex Red fluorescence (AID 1159); settings: 45 min, higher = more signal, called active from +8 up or from −8 down; note: test concentration not given here
[19] = target: NADPH oxidase 4 (Homo sapiens) (UniProt Q9NPH5); assay: NOX4-dependent H2O2 signal modulators, primary screen, NOX inhibitor project, cell-based, HEK293-NOX4, tetracycline-induced, Amplex Red fluorescence (AID 1160); settings: 45 min, higher = more signal, called active from +8 up or from −8 down
[20] = target: NADPH oxidase 5 (Homo sapiens) (UniProt Q96PH1); assay: NOX5-dependent H2O2 signal modulators, primary screen, NOX inhibitor project, cell-based, HEK293-NOX5, Amplex Red fluorescence (AID 1161); settings: HEK293-NOX5, ionomycin, 45 min, higher = more signal
Chain of NADPH oxidase 5 (Homo sapiens) (Q96PH1 whole entry, looked up): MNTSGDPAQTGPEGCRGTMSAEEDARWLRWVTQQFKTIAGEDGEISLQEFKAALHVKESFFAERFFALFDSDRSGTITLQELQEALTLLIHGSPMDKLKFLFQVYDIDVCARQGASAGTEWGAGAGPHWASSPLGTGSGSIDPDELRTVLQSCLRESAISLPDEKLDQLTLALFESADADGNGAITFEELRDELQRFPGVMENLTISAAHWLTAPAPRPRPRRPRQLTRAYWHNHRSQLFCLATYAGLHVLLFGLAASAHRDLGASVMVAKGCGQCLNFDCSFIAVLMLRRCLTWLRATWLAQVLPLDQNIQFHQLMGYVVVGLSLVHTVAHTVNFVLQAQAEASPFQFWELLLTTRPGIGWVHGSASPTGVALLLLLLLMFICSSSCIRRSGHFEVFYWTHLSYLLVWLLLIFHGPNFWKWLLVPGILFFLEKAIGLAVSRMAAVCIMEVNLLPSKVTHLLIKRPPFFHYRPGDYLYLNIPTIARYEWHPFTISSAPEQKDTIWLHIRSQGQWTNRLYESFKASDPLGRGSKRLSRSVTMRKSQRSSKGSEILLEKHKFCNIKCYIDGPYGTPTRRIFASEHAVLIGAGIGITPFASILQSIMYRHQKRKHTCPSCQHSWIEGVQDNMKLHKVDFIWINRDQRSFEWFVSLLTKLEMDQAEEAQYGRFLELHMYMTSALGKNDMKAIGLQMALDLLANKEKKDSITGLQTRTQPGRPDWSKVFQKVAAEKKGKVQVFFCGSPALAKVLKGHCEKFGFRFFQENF

Chain of Torsin-1A (Homo sapiens) (O14656 whole entry, looked up): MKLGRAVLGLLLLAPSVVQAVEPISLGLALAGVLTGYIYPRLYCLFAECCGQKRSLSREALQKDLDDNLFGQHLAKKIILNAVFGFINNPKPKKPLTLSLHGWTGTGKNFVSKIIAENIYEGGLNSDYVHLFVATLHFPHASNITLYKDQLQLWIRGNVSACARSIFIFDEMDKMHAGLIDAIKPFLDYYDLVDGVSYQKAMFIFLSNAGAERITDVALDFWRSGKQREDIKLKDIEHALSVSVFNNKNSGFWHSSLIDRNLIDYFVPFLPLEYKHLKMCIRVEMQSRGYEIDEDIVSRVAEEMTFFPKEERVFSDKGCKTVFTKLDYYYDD
Chain of NADPH oxidase 2 (Homo sapiens) (P04839 whole entry, looked up): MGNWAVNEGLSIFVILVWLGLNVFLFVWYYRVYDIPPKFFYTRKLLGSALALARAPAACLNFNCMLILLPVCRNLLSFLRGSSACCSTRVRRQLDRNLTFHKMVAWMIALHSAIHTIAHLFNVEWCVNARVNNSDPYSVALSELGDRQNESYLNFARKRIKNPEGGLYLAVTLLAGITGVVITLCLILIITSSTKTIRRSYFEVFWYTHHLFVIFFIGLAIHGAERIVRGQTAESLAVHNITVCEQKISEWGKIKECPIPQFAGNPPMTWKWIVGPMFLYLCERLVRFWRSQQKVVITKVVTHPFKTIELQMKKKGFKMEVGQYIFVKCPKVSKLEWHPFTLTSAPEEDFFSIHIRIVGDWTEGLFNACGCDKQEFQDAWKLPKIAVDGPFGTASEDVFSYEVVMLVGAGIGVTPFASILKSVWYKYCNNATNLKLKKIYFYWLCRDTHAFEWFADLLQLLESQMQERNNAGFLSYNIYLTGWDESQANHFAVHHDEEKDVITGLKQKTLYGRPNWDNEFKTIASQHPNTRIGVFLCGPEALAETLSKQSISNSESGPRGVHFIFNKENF
Chain of Streptavidin (Streptomyces avidinii) (P22629 whole entry, looked up): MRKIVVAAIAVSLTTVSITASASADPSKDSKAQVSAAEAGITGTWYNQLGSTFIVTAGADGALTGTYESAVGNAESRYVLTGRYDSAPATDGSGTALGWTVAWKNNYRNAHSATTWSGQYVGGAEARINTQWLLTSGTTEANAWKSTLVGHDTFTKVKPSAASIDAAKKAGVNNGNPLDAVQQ
Chain of NADPH oxidase 4 (Homo sapiens) (Q9NPH5 whole entry, looked up): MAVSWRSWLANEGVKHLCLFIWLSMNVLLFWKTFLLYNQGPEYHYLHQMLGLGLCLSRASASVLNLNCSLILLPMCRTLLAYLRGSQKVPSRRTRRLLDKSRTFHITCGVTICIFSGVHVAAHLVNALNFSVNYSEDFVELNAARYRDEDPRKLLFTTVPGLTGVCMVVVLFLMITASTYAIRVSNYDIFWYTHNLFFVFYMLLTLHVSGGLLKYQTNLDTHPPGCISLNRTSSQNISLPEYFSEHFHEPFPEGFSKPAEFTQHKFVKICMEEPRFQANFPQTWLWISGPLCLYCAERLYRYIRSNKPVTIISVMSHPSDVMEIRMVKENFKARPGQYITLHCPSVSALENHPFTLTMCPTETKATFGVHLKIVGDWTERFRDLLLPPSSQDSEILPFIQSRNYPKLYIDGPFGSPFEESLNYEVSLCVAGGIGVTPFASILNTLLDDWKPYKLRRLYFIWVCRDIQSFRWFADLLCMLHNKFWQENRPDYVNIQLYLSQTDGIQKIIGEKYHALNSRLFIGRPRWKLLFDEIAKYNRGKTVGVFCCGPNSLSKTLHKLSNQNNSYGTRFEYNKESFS

Row | SMILES | composite z-score [1] | z-score [2] | z-score [3] | z-score [4] | z-score [5] | composite z-score [6] | composite z-score [7] | composite z-score (Torsin-1A (Homo sapiens) [8]) | composite z-score (Torsin-1A (Homo sapiens) [9]) | composite z-score [10] | z-score [11] | composite z-score [12] | z-score [13] | z-score [14] | z-score [15] | z-score [16] | z-score [17] | z-score [18] | z-score [19] | z-score [20]
1 | C=CC[C@]1(C(=O)N2CCOCC2)N=C(c2ccc(OCCCO)cc2)O[C@H]1c1ccccc1CN=[N+]=[N-] | 0.662 | -3.25 (inactive) | 0.112 (inactive) | 3.51 (inactive) | -0.745 (inactive) | 1.06 | 0.455 | 0.689 | 1.1 | 0.871 | 0.434 (inactive) | 0.483 | 27.9 (active) | 23.1 (active) | 3.57 (inactive) | 1.89 (inactive) | -0.0698 | 1.4 (inactive) | 0.226 (inactive) | -1.32
2 | CCN(CC)c1ccc(N2CC=CC34O[C@@H]5/C=C\CCCOC(=O)C5[C@H]3C(=O)N(CCCCCO)[C@@H]4C2=O)cc1 (stereo not given in full) | -0.704 | -0.119 (inactive) | 2.25 (inactive) | 0.605 (inactive) | 0.417 (inactive) | -1.45 | -0.211 | -2.51 | -1.91 | -0.155 | -1.06 (inactive) | -0.0479 | 1.03 (inactive) | 0.0039 (inactive) | -0.656 (inactive) | -0.28 (inactive) | -0.486 | 0.516 (inactive) | -0.21 (inactive) | 1.41
3 | NC(=O)[C@@H]1[C@H]2C(=O)O[C@H](c3ccccc3)[C@H](c3ccccc3)N2[C@H](c2ccccc2OCCO)[C@@]12C(=O)Nc1ccc(C#CCCO)cc12 | -0.335 | -3.21 (inactive) | -0.663 (inactive) | 0.299 (inactive) | -0.445 (inactive) | 0.837 | -0.0407 | -0.969 | 0.115 | -0.116 | 1.41 (inactive) | -0.0464 | 14.3 (active) | 0.966 (inactive) | -2.23 (inactive) | -1.18 (inactive) | 1.02 | 2.03 (inactive) | 1.18 (inactive) | 1.02
4 | COCCOC(=O)N1C(=O)[C@@]2(c3cc(C#Cc4ccc(OC)cc4)ccc31)[C@H](C(=O)N1CCc3cc(OC)c(OC)cc3C1)[C@H]1C(=O)O[C@H](c3ccccc3)[C@H](c3ccccc3)N1[C@@H]2c1ccc(O)cc1 | 0.783 | -0.637 (inactive) | 0.693 (inactive) | -0.0688 (inactive) | 0.236 (inactive) | 0.802 | 1.06 | 0.58 | 0.984 | 0.813 | 0.515 (inactive) | 1.05 | 1.74 (inactive) | 0.402 (inactive) | 0.295 (inactive) | 0.285 (inactive) | 0.269 | 0.987 (inactive) | -1.37 (inactive) | 0.321
5 | O=C(CS)NCCCCCNC(=O)[C@@H]1C[C@@H]2C(=O)N3CCC[C@H]3C(=O)N2[C@@H]1c1ccc(O)cc1 | 0.257 | -0.237 (inactive) | -0.78 (inactive) | -0.13 (inactive) | -0.862 (inactive) | -0.23 | -0.0313 | 0.99 | 1.24 | 0.837 | -0.391 (inactive) | 0.109 | 2.25 (inactive) | 0.508 (inactive) | -2.66 (inactive) | 0.251 (inactive) | -0.244 | 0.927 (inactive) | 0.313 (inactive) | -0.651
6 | CC1(C)[C@@H]2CC(C(O)C3C=CC4C(=O)N(c5ccccc5)C(=O)C4N3Nc3ccccc3F)=C[C@@H]1C2 (stereo not given in full) | 0.512 | -2.69 (inactive) | -1.31 (inactive) | -0.826 (inactive) | -0.7 (inactive) | 0.5 | 0.0291 | 0.233 | 0.541 | 0.625 | 0.446 (inactive) | 0.43 | 1.83 (inactive) | 0.194 (inactive) | -1.57 (inactive) | -0.786 (inactive) | 0.586 | 0.318 (inactive) | 0.0669 (inactive) | -0.156
7 | CCCCC(CC)C(O)C1C=CC2C(=O)NC(=O)C2N1Nc1ccccn1 (stereo not given) | -0.129 | 0.683 (inactive) | -1.03 (inactive) | -0.322 (inactive) | -0.634 (inactive) | 0.91 | -0.0405 | 0.312 | 0.624 | -0.0493 | -0.757 (inactive) | -0.0754 | 1.68 (inactive) | 0.648 (inactive) | 0.186 (inactive) | 0.408 (inactive) | -0.606 | 0.201 (inactive) | -3.35 (inactive) | -2.14
8 | COCCCNC(=O)[C@@]1(Cc2ccccc2)COC(c2ccc(OCCCO)cc2)=N1 | 0.788 | -1.02 (inactive) | 0.211 (inactive) | -0.0808 (inactive) | 0.347 (inactive) | -0.207 | 0.263 | 0.673 | 0.878 | -0.795 | 1.76 (inactive) | 1.1 | 22 (active) | 4.97 (inactive) | 1.12 (inactive) | 1.04 (inactive) | -0.194 | -1.25 (inactive) | 1.05 (inactive) | -0.909
9 | CN(C)CCCC[C@@H]1NC(=O)[C@H]2C[C@@H](C(=O)NCCCCCCNC(=O)CS)[C@@H](c3ccc(O)cc3)N2C1=O | -0.261 | -0.898 (inactive) | -0.113 (inactive) | -1.21 (inactive) | -0.887 (inactive) | -1.05 | -0.224 | 1.13 | 0.753 | 1.92 | 0.446 (inactive) | 0.0048 | 2.46 (inactive) | 0.374 (inactive) | 1.84 (inactive) | 0.178 (inactive) | 0.469 | 1.35 (inactive) | 1.78 (inactive) | 1.52
